ATXN2 expr inh = Primary qHTS for Inhibitors of ATXN expression; HEK-293 ATXN2-luciferase reporter, luminescence, 24 h; Potency, µM (highest dose often 57 µM), usual class: inhibitors; hit rate 0.72% among 360,000; AID 1745845, 2022; also: nearly all actives have a fitted effect of over 55% in size
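qHTS (up to 57 uM final) was run with 24 h compound exposure of reporter cells at 37 °C. Each well was multiplexed: SteadyGlo luminescence measured ATXN2-luciferase expression after a fluorogenic Gly-Phe-AFC viability readout (25 uM final).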
GLP1R inv ag = qHTS of GLP-1 Receptor Inverse Agonists (Inhibition Mode); Glucagon-like peptide 1 receptor (Homo sapiens), P43220; HEK293 GLP-1R CRE-luciferase, luminescence, 24 h; GLP-1R form is constitutively active; Potency, µM (titrated, usually from 38.3 µM), usual class: inhibitors; hit rate 1.6% among 410,000; AID 624417, 2012; also: nearly all actives have a fitted effect of over 55% in size
Target sequence (P43220 whole entry, looked up): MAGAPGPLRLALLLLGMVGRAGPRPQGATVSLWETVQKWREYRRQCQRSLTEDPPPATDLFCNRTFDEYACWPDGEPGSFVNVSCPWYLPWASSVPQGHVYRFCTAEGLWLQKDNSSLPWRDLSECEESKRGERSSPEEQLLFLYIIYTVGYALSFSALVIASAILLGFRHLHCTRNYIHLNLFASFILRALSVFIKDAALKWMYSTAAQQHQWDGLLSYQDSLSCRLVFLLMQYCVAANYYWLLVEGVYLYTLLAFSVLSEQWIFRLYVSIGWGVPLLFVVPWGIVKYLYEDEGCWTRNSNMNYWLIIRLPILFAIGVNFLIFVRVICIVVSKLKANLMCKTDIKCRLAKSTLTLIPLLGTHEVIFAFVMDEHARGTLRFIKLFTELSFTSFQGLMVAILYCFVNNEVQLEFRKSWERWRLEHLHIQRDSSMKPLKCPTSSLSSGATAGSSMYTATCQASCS
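Stable HEK293 clone (constitutively active GLP-1R + cAMP-response luciferase); 200 cells/uL plated, 12 h pre-culture, compound 24 hr, 37 deg C/5% CO2; detection reagent 12 min RT; luminescence.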
HepG2 tox-1 = qHTS for Inhibitors of TGF-b: Cytotox Counterscreen. HepG2 CAGA-GFP viability, ATP luminescence, 18 h. Potency, µM (titrated, usually from 46.1 µM), actives largely listed as cytotoxic. hit rate 0.76% among 410,000. AID 588856, 2011
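CellTiter-Glo luminescence gave cytotoxicity after 18 hours at 37 degrees C. The cells were HepG2 CAGA-GFP in 1% FBS DMEM, stimulated with 500 pg/mL TGF-beta after compound addition. %Activity was normalised to no-cell wells (complete cell-killing) and DMSO (no toxicity), and curves were fitted and classified.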
GLP1R ag = qHTS of GLP-1 Receptor Agonists; Glucagon-like peptide 1 receptor (Homo sapiens), P43220; HEK293 GLP-1R CRE-luciferase, luminescence, 4-6 h; cells express a hypersensitive GLP-1R form; Potency, µM (top dose mostly 45.6 µM), most hits filed as activators; hit rate 0.007% among 380,000; AID 624172, 2012
TGFb SMAD3 inh = qHTS for Inhibitors of TGF-b | HepG2 CAGA-GFP TGF-b/SMAD3 reporter, GFP fluorescence, 18 h; TGF-beta stimulated, 500 pg/mL final | Potency, µM (highest dose often 46.1 µM), hits mostly inhibitors | hit rate 1.2% among 410,000; also: nearly all actives have a fitted effect of over 65% in size
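Per well, imaged GFP fluorescence of HEPG2 CAGA-GFP cells gives the signal; cells get compound, then TGF-beta (500 pg/mL final), 18 h at 37 degrees C; %Activity versus -TGF-beta and +DMSO controls.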
ATXN viability = Viability Counterscreen for Primary qHTS for Inhibitors of ATXN expression | S2 cells (HEK-293 line with an ATXN2-luciferase reporter) viability, CellTiter-Fluor protease fluorescence, 24 h | Potency, µM (titrated, usually from 56.7 µM), usual class: cytotoxic | hit rate 0.49% among 400,000; also: nearly all actives have a fitted effect of over 40% in size
TGFb confirm = qHTS for Inhibitors of TGF-b: Confirmation of Cherry Picks; shares compounds with TGFb SMAD3 inh; HepG2 CAGA-GFP TGF-b reporter, GFP fluorescence, 18 h; cells stimulated with TGF-beta, 500 pg/mL; Potency, µM (series often up to 46.1 µM), hits mostly inhibitors; hit rate 63% among 1,600; AID 720534, 2013; also: nearly all actives have a fitted effect of over 65% in size
HepG2 tox-2 = qHTS for Inhibitors of TGF-b: Cytotox Counterscreen for Cherry Picks; Potency, µM (doses to about 46.1 µM), actives largely listed as inhibitors; HepG2 CAGA-GFP viability, ATP luminescence, 18 h; cells stimulated with TGF-beta, 500 pg/mL; shares compounds with TGFb SMAD3 inh; hit rate 27% among 1,600; also: nearly all actives have a fitted effect of over 70% in size
TGFb CCL64 inh = qHTS for Inhibitors of TGF-b: CCL64 Cells Orthogonal Assay for Cherry Picks; shares compounds with TGFb SMAD3 inh; CCL64 CAGA-GFP reporter, TGF-b stimulated, GFP fluorescence, 18 h; Potency, µM (doses to about 46.1 µM), hits mostly inhibitors; hit rate 41% among 1,600; AID 720536, 2013; also: nearly all actives have a fitted effect of over 65% in size
COP TGFb inh = qHTS for Inhibitors of TGF-b: Hit Validation in HepG2 Cells using COP promoter; Potency, µM (highest dose often 46.1 µM), most hits filed as inhibitors; HepG2 COP-GFP TGF-b reporter, GFP fluorescence, 18 h; cells stimulated by added recombinant TGF-beta; AID 720537, 2013; shares compounds with TGFb SMAD3 inh; hit rate 3% among 1,600; also: nearly all actives have a fitted effect of over 70% in size
A number is an active result; n = inactive; u = inconclusive; x = not tested or not shown; [ ] = remark or other dose. In the library only some 3.7% were active in any assay of this set; here they are far more common. Calls follow the shape of the dose curve; as a rule, active = well fitted curve in the direction sought with a large enough effect; inconclusive = small, poorly fitted or top-dose-only effect, or another doubt; inactive = no such curve, though single readings can be large; an effect the other way counts as inactive or inconclusive.

SMILES	ATXN2 expr inh	GLP1R inv ag	HepG2 tox-1	GLP1R ag	TGFb SMAD3 inh	ATXN viability	TGFb confirm	HepG2 tox-2	TGFb CCL64 inh	COP TGFb inh
Cc1ccc(S(=O)(=O)c2cn(CC(=O)Nc3ccc4c(c3)OCO4)c3ccc(C)cc3c2=O)cc1	n	n	n	n	n	n	x	x	x	x
O=C(O)c1ccccc1Nc1ccccc1C(=O)O	n	n	n	n	n	n	x	x	x	x
COc1cccc(C2C(C(=O)Nc3ccccc3OC)=C(C)Nc3nc4ccccc4n32)c1 (stereo not drawn)	n	n	n	n	n	n	x	x	x	x
CCC1CCCCN1CCCNC(=O)c1ccc2c(c1)N(Cc1cccc(C)c1)C(=O)c1ccccc1S2(=O)=O (stereo not drawn)	u	u	n	n	u	n	x	x	x	x
O=C1C(Nc2ccccc2)=C(NS(=O)(=O)c2ccccc2)C(=O)c2ccccc21	n	n	n	n	6.3µM	n	u	n	n	n
CCc1ccccc1N(CC)C(=O)Cn1nc(Cc2ccncc2)c2ccccc2c1=O	x	n	n	x	u	x	x	x	x	x
Cc1ccc2c(c1)nnn2C1CCN(S(=O)(=O)c2ccc(C(=O)O)cc2)CC1	n	n	n	n	n	n	x	x	x	x
Cc1ccccc1NC(=O)c1cc(C(=O)c2cc(Cl)ccc2O)cn(-c2ccccc2C)c1=O	n	u	n	n	7.1µM	u	16µM	u	13µM	n
Cc1cccc(C)c1-n1nnnc1C(c1cccs1)N1CCN(C/C=C/c2ccccc2)CC1 (stereo not drawn)	n	u	n	n	u	n	u	n	21µM	n
COc1ccc(COc2cc(-c3cccc(OC)c3)nc3ccc(N)cc23)cc1	n	u	n	n	7.1µM	x	3.3µM	n	1.8µM	n
COc1ccc(NS(=O)(=O)c2cccc(NC(=O)CCC(=O)c3ccc(Cl)cc3)c2)cc1	n	u	n	n	10µM	u	16.4µM	u	u	n
CCS(=O)(=O)c1ncc(Cl)c(C(=O)Nc2ccc(S(=O)(=O)N3CCCC(C)C3)cc2)n1 (stereo not drawn)	8.9µM	u	4.5µM	n	4.5µM	8.9µM	4.1µM	5.2µM	2.6µM	7.3µM
Cc1cc(C)c2nc(C)cc(Nc3ccc(C(=O)N(C)C)cc3)c2c1	x	u	n	n	n	n	x	x	x	x
O=C(Nc1ccc(N2CCCCCC2)cc1)c1ccccc1Cl	n	u	n	n	n	u	x	x	x	x
CC(C)(C)c1ccc(Cn2cnc(-c3ccc([N+](=O)[O-])cc3)c2)cc1	n	u	n	n	8.9µM	n	21µM	u	u	n
Cc1nc2c(o1)C(=O)c1ccccc1C2=Nc1ccccc1	28µM	u	1.4µM	n	1.3µM	x	3.7µM	4.1µM	5.8µM	4.1µM
Cc1cccc(SC2CCN(Cc3nc(CC4CC4)no3)CC2)c1	n	n[0.307 µM]	n	n	n	n	x	x	x	x
CCOc1ccccc1CNC(=O)c1sc2ncccc2c1-n1cccc1	n	n	n	x	u	n	x	x	x	x
O=C(NCc1nnc2n1CCN(Cc1cc3c(cc1Cl)OCO3)CC2)C1CCOC1 (stereo not drawn)	x	x	x	x	x	n	x	x	x	x
COc1cccc(-c2nc(N3CCCCC3)c3ccccc3n2)c1O	n	n	n	n	11µM	n	18µM	u	u	n
CCCCC(CC)CCC(CC(C)C)OS(=O)(=O)O (stereo not drawn)	x	x	x	n	x	n	x	x	x	x
COc1ccccc1NS(=O)(=O)c1cc(NC(=O)Nc2ccccc2)ccc1N1CCCCC1	n	u	n	n	11µM	n	7.3µM	n	u	n
O=C(C(=Cc1ccc(F)cc1)C(=O)c1ccccc1)c1ccccc1	n	u	n	n	8.9µM	n	3.7µM	u	13µM	n
O=C(NCCc1ccccc1)C1CC(=O)N(C2CCCCCC2)C1 (stereo not drawn)	n	n	n	n	n	n	x	x	x	x
CC(C)CC(CSc1ccc(Br)cc1)N1CCN(C)CCC1=O (stereo not drawn)	x	x	n	x	n	x	x	x	x	x
SMILES	ATXN2 expr inh	GLP1R inv ag	HepG2 tox-1	GLP1R ag	TGFb SMAD3 inh	ATXN viability	TGFb confirm	HepG2 tox-2	TGFb CCL64 inh	COP TGFb inh
CC[C@]12c3[nH]c4cc(-c5ccco5)ccc4c3CCN1C(=O)[C@@H](CC(=O)NCc1ccco1)C[C@@H]2C(=O)N1CCN(C(=O)C2CC2)CC1	n	n	n	n	n	n	x	x	x	x
Cc1ccc(NC(=O)c2ccc(Nc3c([N+](=O)[O-])cc([N+](=O)[O-])cc3[N+](=O)[O-])cc2)cc1	20µM	n	n	n	13µM	x	8.2µM	u	6.5µM	n
COc1ccccc1-c1cc(C(F)(F)F)nc(S(=O)(=O)CCCC(=O)N2CCOCC2)n1	u	u	n	n	2.2µM	18µM	1.8µM	21µM	4.1µM	u
O=C(O)CCNc1cc(N2CCN(C(=O)c3ccco3)CC2)c2noc3c2c1C(=O)c1ccccc1-3	n	n	n	n	n	u	x	x	x	x
COc1ccc(-c2cn[nH]c2-c2ccc(OCc3ccc([N+](=O)[O-])cc3)cc2O)cc1OC	x	n	n	n	8.9µM	n	21µM	u	u	n
CCC(C)CCCCC(=O)N[C@@H](CCN)C(=O)NC(C(=O)N[C@H](CCN)C(=O)N[C@@H]1CCNC(=O)C([C@@H](C)O)NC(=O)[C@@H](CCN)NC(=O)[C@@H](CCN)NC(=O)[C@@H](CC(C)C)NC(=O)[C@H](Cc2ccccc2)NC(=O)[C@H](CCN)NC1=O)[C@@H](C)O (stereo partly drawn)	n	x	x	x	x	x	x	x	x	x
CCN1CCN(C(c2cccc(OC)c2)c2c(O)cc(C)n(Cc3ccco3)c2=O)CC1 (stereo not drawn)	x	n	n	x	n	x	x	x	x	x

Source: PubChem (National Center for Advancing Translational Sciences (NCATS))
